As usually defined, the inhibition is the drop in the measured response relative to a control, in per cent.

Assay [1] concerns the target 5'-AMP-activated protein kinase catalytic subunit alpha-2 (Homo sapiens) (UniProt P54646). The following applies: at 1 µM.
Assay [2] concerns the target T1, NUAK family SNF1-like kinase 1 (Homo sapiens) (UniProt O60285).
T1 sequence (whole entry): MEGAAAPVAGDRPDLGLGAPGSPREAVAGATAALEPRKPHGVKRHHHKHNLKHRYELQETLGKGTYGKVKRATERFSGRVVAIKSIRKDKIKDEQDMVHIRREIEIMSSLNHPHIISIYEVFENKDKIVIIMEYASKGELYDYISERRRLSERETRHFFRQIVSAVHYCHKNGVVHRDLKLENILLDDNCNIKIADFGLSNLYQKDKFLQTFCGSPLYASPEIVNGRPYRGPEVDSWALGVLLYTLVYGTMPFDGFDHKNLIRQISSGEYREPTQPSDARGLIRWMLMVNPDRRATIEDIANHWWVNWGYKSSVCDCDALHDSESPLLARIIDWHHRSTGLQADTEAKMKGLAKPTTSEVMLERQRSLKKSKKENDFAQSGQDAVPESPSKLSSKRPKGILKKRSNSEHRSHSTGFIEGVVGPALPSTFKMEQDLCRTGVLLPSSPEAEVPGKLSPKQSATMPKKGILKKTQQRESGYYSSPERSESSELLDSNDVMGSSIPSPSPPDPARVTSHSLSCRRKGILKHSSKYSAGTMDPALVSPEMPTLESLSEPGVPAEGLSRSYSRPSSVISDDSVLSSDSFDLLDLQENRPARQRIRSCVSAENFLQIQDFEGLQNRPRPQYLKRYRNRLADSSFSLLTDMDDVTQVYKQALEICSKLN
To be noted: at 0.1 µM.

For assay [3], the target named is T1, NUAK family SNF1-like kinase 1 (Homo sapiens). The following applies: at 1 µM.
The target of assay [4] is T2, Serine/threonine-protein kinase BRSK1 (Homo sapiens) (UniProt Q8TDC3).
T2 sequence (whole entry): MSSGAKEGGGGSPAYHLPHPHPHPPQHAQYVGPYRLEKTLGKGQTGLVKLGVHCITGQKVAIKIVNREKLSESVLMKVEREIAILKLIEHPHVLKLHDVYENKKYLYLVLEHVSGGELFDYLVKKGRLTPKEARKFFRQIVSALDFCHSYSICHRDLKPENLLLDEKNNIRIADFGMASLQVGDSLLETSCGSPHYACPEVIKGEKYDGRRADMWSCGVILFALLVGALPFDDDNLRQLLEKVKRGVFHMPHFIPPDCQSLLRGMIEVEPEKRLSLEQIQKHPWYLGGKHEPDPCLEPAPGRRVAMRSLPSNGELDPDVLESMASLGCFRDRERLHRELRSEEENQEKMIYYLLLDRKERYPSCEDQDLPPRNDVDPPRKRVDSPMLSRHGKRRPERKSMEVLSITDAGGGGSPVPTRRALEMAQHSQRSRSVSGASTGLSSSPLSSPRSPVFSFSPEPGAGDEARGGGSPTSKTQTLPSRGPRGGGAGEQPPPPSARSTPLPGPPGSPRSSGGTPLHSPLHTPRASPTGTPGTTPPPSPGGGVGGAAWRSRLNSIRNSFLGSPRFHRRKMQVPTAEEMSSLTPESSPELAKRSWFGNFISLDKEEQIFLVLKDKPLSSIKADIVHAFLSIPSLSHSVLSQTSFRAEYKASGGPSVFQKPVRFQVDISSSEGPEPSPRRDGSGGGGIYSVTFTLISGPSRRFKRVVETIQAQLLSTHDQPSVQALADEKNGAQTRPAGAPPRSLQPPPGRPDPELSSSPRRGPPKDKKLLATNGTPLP
The following applies: at 0.1 µM.

The target of assay [5] is T2, Serine/threonine-protein kinase BRSK1 (Homo sapiens). To be noted: at 1 µM.
The target of assay [6] is T3, Serine/threonine-protein kinase BRSK2 (Homo sapiens) (UniProt Q8IWQ3).
T3 sequence (whole entry): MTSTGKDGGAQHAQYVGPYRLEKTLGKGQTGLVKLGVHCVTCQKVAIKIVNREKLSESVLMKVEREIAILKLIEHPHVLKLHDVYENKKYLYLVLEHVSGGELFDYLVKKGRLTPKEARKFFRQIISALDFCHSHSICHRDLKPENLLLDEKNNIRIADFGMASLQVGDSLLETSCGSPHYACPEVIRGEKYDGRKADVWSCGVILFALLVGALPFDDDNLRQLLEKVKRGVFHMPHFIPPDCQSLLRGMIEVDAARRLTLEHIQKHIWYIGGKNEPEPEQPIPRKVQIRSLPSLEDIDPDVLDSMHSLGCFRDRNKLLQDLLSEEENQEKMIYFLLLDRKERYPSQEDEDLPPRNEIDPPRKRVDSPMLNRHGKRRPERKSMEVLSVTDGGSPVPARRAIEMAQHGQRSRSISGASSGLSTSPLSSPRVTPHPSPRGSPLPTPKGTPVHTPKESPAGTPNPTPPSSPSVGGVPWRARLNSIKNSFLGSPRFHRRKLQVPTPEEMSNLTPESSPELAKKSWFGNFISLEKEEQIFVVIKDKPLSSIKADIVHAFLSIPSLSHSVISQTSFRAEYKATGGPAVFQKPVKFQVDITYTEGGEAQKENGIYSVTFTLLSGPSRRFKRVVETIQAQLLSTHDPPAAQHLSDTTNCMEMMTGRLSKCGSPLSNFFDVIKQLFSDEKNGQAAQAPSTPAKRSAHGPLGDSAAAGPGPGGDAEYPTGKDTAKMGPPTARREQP
To be noted: at 0.1 µM.

Assay [7] addresses T3, Serine/threonine-protein kinase BRSK2 (Homo sapiens). To be noted: at 1 µM.
The target in assay [8] is Calcium/calmodulin-dependent protein kinase type 1D (Homo sapiens) (UniProt Q8IU85). The following applies: at 0.1 µM.
The target is the same in assay [9]. To be noted: at 1 µM.
Assay [10] deals with Calcium/calmodulin-dependent protein kinase type II subunit alpha (Homo sapiens) (UniProt Q9UQM7). To be noted: at 0.1 µM.
Assay [11] shares this target. To be noted: at 1 µM.
Assay [12] concerns the target Calcium/calmodulin-dependent protein kinase type II subunit delta (Homo sapiens) (UniProt Q13557). The following applies: at 0.1 µM.
For assay [13] the target is unchanged. The following applies: at 1 µM.
Assay [14] concerns the target T4, Calcium/calmodulin-dependent protein kinase type IV (Homo sapiens) (UniProt Q16566).
T4 sequence (whole entry): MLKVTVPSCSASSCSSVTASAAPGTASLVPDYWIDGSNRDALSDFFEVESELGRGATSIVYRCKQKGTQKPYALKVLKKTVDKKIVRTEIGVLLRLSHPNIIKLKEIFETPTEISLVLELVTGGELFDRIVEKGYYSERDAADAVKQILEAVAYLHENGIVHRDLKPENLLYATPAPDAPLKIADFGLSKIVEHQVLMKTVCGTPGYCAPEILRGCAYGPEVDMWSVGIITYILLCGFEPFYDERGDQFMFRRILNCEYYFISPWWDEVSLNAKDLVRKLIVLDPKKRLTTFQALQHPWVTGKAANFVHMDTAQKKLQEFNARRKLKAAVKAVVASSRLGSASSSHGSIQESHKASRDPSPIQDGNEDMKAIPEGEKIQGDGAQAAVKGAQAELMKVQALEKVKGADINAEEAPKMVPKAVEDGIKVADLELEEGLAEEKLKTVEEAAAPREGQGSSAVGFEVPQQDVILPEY
To be noted: at 0.1 µM.

Assay [15] addresses T4, Calcium/calmodulin-dependent protein kinase type IV (Homo sapiens). To be noted: at 1 µM.
For assay [16], the target named is T5, Serine/threonine-protein kinase Chk1 (Homo sapiens) (UniProt O14757).
T5 sequence (whole entry): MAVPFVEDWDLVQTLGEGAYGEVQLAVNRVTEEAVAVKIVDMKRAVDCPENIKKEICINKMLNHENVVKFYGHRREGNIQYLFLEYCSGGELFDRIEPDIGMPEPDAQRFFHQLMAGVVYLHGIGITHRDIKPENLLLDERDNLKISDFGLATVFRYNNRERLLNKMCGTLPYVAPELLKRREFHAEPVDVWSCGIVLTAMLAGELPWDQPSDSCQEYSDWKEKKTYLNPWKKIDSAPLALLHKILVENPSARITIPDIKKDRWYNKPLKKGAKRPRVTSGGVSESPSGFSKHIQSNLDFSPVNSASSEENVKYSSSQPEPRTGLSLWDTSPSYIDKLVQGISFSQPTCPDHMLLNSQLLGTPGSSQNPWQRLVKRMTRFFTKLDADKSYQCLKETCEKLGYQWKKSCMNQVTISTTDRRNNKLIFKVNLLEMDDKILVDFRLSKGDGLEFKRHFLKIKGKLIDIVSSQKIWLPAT
The following applies: at 0.1 µM.

Assay [17] concerns the target T5, Serine/threonine-protein kinase Chk1 (Homo sapiens). The following applies: at 1 µM.
The target of assay [18] is Serine/threonine-protein kinase Chk2 (Homo sapiens) (UniProt O96017). To be noted: at 0.1 µM.
The target is the same in assay [19]. To be noted: at 1 µM.
The target of assay [20] is Death-associated protein kinase 1 (Homo sapiens) (UniProt P53355). To be noted: at 0.1 µM.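 Note: reported figure is the mean inhibition of DAPK1.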
Sequence of Death-associated protein kinase 1 (Homo sapiens) (P53355 whole entry, looked up): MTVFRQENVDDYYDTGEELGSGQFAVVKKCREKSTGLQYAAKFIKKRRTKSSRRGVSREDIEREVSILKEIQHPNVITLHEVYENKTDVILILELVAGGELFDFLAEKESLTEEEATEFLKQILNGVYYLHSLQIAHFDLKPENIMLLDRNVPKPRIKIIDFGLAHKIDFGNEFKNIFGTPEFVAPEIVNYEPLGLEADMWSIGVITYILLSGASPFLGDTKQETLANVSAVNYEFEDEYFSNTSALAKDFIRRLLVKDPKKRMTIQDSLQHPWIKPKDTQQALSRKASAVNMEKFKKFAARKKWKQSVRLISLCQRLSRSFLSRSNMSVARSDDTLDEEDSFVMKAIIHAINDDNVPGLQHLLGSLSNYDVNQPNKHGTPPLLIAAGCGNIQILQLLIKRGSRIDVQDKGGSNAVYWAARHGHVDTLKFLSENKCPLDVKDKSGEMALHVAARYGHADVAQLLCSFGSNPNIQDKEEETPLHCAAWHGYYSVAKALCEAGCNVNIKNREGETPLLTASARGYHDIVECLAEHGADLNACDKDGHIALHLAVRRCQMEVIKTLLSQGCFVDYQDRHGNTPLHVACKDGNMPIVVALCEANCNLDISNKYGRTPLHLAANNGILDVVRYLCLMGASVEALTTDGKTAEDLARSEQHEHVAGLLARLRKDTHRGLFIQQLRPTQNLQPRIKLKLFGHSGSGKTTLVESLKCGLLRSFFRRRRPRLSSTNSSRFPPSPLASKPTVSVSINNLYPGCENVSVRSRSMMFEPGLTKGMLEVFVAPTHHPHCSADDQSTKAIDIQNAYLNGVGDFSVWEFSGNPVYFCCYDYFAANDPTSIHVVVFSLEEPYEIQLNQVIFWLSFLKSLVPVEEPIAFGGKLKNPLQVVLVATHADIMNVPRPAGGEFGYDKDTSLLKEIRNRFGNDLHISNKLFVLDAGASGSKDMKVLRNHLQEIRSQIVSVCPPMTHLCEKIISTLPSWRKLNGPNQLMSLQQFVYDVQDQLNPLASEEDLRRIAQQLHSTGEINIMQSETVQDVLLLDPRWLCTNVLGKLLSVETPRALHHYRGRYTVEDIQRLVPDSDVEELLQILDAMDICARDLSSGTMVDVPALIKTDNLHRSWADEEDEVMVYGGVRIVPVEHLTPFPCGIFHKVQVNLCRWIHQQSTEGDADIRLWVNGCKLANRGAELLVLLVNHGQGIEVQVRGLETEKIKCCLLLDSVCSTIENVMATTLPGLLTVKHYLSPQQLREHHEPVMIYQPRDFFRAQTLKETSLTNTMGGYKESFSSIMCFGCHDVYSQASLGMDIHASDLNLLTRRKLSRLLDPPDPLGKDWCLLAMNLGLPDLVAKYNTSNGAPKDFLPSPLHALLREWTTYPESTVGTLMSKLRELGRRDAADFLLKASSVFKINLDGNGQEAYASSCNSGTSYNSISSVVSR

Sequence of Calcium/calmodulin-dependent protein kinase type 1D (Homo sapiens) (Q8IU85 whole entry, looked up): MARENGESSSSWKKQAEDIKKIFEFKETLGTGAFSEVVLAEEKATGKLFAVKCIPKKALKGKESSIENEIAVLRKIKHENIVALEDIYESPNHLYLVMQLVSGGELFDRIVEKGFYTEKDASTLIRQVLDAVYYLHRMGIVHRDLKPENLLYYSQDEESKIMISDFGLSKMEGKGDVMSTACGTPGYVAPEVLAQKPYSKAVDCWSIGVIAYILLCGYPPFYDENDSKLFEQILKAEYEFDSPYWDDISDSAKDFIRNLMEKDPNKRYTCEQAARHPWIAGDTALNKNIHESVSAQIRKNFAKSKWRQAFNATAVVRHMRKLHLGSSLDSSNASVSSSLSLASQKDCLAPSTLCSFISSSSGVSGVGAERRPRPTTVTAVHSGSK
Sequence of Serine/threonine-protein kinase Chk2 (Homo sapiens) (O96017 whole entry): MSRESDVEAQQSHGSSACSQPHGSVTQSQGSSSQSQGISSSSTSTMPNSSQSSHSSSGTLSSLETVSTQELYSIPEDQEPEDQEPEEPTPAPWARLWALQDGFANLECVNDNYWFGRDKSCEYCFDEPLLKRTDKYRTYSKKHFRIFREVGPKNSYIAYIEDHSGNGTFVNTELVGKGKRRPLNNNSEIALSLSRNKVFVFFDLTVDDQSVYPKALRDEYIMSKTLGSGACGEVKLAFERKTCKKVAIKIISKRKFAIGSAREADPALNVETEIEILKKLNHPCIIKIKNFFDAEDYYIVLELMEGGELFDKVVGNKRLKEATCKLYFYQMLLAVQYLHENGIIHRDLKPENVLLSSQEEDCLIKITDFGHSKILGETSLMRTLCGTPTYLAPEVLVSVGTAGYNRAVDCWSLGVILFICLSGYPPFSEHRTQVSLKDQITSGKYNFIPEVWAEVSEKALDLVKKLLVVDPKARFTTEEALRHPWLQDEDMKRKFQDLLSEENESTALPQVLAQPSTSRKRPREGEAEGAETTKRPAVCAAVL
Sequence of 5'-AMP-activated protein kinase catalytic subunit alpha-2 (Homo sapiens) (P54646 whole entry, looked up): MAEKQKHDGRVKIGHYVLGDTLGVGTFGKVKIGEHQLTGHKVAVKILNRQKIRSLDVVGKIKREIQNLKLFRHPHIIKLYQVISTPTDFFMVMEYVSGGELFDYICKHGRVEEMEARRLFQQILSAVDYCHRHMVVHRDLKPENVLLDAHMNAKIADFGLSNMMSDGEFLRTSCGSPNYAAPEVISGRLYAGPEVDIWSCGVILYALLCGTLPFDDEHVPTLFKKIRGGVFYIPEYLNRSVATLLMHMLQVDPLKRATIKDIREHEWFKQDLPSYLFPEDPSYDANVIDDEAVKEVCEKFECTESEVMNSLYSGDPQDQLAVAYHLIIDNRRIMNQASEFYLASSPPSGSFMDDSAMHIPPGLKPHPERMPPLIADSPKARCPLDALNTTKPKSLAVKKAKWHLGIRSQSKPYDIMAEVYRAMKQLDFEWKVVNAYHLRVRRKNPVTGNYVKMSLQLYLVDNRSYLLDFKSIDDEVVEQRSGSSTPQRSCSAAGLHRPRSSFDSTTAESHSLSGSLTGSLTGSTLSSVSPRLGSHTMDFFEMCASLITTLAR
Sequence of Calcium/calmodulin-dependent protein kinase type II subunit delta (Homo sapiens) (Q13557 whole entry): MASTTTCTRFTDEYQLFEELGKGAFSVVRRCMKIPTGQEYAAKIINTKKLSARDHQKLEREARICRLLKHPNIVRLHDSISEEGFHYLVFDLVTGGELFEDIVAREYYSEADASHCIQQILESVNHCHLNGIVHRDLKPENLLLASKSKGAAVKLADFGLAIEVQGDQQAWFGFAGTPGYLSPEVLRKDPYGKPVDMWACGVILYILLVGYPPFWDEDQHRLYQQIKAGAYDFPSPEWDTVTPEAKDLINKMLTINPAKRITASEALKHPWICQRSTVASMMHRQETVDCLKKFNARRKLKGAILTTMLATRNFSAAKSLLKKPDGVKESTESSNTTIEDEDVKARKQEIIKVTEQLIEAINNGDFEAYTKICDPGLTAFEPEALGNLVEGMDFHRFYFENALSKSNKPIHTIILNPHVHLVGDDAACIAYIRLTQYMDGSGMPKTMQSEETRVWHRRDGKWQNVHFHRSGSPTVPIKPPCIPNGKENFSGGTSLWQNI
Sequence of Calcium/calmodulin-dependent protein kinase type II subunit alpha (Homo sapiens) (Q9UQM7 whole entry): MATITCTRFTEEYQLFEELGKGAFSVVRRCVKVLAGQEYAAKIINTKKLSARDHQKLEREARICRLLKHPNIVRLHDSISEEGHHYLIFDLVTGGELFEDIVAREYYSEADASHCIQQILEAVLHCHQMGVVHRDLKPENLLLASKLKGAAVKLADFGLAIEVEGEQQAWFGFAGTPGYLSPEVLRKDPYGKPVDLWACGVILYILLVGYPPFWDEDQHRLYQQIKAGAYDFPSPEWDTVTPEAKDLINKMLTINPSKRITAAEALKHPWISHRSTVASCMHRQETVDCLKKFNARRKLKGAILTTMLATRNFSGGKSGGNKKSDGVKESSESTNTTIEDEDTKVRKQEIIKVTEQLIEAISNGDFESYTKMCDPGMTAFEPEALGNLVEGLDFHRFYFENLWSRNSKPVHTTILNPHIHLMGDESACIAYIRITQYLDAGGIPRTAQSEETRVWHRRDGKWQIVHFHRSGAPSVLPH

Turning to `CCCN1CCC=C(c2ccc(Nc3nc(Nc4ccccc4C(N)=O)c4cc[nH]c4n3)c(C)c2)C1`, the inhibition in assay [1] was found to be 14.5%; in assay [2], 48.4%; in assay [3] it was 69.8%; in [4] it was 3.51%; in [5] it was 4.05%; in assay [6], 2.36%. The inhibition came out at 6.53% in assay [7]; 1.21% in assay [8]; 12.8% in [9]; 3.75% in assay [10]; 8.19% in [11]; 5.36% in [12]. In addition, the inhibition in assay [13] is 20.6%; in [14], -0.28%; in assay [15], 9.19%; in assay [16], 1.09%; in [17] it was 8.05%; in [18], 13.1%. The inhibition was 51.3% in assay [19] and 6.81% in assay [20].

With `CC1=C(C(=O)Nc2ccc3[nH]ncc3c2)C(c2ccc(Cl)c(Cl)c2)CC(=O)N1` (stereo not given), the inhibition in assay [1] is 7.05%; in [2], -0.25%; in [3], 14.9%; in assay [4], 1.14%; in [5], 10.1%; in assay [6], 1.61%. In addition, the inhibition in assay [7] is 15.5%; in assay [8], -0.31%; in assay [9], 1.37%; in assay [10], 1.87%; in [11], 2.88%; in [12], 2.72%. Moreover, the inhibition in assay [13] is 3.98%; in assay [14], 1.22%; in [15], 2.09%; in assay [16], -1.3%; in assay [17] it was -0.85%; in assay [18] it was 1.4%. The inhibition in [19] was 4.28%; in assay [20] it was -2.03%.

Regarding `CS(=O)(=O)CCN(CC#N)Cc1ccc(-c2ccc3ncnc(Nc4ccc(OCc5cccc(F)c5)c(Cl)c4)c3c2)o1`, the inhibition was -0.61% in [1]; 0.1% in [2]; 1.9% in assay [3]; 0.56% in [4]; -2.91% in assay [5]; 0.28% in [6]. The inhibition in [7] was 0.65%; in assay [8], -1.29%; in [9], -1.27%; in [10], -0.98%; in assay [11] it was -2.02%; in assay [12], 1.25%. For the same molecule, the inhibition in assay [13] is 2.48%; in assay [14], -2.98%; in [15], -0.45%; in assay [16], 0.28%; in assay [17], 2.55%; in [18], 0.67%. Besides, the inhibition in [19] is 1.7%; in [20], -0.47%.

`COc1ccc2cc(-c3c(-c4ccncc4)nc(-c4ccc([S+](C)[O-])cc4)n3C)ccc2c1` (stereo not given): the inhibition in [1] was determined as 3.34%; in assay [2], 1.01%; in [3] it was 2.13%; in [4] it was 1.67%; in [5] it was 3.16%; in [6], 1.67%. The inhibition in [7] is 0.66%; in [8] it was -0.09%; in [9], 0.68%; in assay [10] it was 3.34%; in [11], 3.37%; in assay [12] it was 2.81%. In addition, the inhibition was determined as 3.06% in assay [13]; 0.45% in assay [14]; 1.25% in [15]; 3.28% in assay [16]; 4.03% in assay [17]; 2.27% in assay [18]. Moreover, the inhibition came to 2.52% in assay [19] and 3.27% in assay [20].

The values are drawn from ChEMBL document CHEMBL1961873, “Compounds: GSK PKIS; Assays: Nanosyn kinase panel” (2012).
